# Source: article PMC5700166
# Residue numbers refer to the chain shown, from its start.
# Experiments:
# Test in all cases: protein-binding microarray (PBM); PBM: ~300 nM protein, 6 mM HEPES pH 7.8, 80 mM KCl, 0.5 mM EDTA, 0.5 mM EGTA, 6% glycerol, 35 ng/ul poly-dIdC, 1% milk, 1 h, room temperature; Ap Aiptasia and Nv Nematostella (sea anemones) / Co Capsaspora / Aq Amphimedon (sponge) / Dm Drosophila / Hu human; RHD is the Rel homology domain; high values mean tight binding
# Conditions in all cases: dsDNA, one strand shown
# [1] = target: T1, GST-Ap-NF-kB RHD (Exaiptasia pallida (Aiptasia), UniProt A0A913YAJ5 2-422)
# T1 sequence: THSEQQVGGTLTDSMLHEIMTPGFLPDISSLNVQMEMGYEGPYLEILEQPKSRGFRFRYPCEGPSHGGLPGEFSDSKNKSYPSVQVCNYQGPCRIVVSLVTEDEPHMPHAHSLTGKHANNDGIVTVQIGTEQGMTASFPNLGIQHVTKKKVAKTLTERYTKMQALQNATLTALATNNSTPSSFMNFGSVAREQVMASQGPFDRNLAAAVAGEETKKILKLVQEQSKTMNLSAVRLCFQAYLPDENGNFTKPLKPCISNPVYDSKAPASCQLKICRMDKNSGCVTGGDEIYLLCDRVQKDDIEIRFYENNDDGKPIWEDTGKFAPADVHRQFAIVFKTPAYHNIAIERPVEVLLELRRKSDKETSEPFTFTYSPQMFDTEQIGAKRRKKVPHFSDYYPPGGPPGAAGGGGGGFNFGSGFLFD
# [2] = target: T2, GST-Nv-NF-kB (Cys allele) (Nematostella vectensis, UniProt E5G601 2-411)
# T2 sequence: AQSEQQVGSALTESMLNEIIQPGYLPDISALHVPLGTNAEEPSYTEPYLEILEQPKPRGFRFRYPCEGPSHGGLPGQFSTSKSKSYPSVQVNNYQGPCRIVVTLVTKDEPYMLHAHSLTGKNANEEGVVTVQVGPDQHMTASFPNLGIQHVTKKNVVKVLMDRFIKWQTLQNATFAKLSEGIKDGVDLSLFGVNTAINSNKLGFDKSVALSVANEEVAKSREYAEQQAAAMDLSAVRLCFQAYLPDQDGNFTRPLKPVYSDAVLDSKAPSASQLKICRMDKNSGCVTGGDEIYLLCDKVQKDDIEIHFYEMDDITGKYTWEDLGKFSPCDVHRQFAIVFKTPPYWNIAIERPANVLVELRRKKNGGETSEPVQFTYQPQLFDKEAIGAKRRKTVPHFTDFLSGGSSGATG
# [3] = target: T3, GST-Nv-NF-kB (Ser allele) (Nematostella vectensis, UniProt A7UNT2 2-411)
# T3 sequence: T2 sequence with Q21R, C66S, S207N, E215Q, V217A, E225K, A268E, D399E
# [4] = target: T4, GST-Co-NF-kB (Capsaspora owczarzaki, UniProt F1ARL5 200-546)
# T4 sequence: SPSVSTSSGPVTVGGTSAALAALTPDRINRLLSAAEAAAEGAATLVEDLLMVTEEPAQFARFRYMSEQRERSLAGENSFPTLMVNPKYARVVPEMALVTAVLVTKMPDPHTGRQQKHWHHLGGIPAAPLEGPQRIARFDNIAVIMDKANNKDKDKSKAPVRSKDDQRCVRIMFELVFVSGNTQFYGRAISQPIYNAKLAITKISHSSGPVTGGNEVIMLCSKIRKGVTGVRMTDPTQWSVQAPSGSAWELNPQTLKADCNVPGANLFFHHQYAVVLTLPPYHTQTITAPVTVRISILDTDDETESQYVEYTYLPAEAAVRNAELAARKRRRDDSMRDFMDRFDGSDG
# [5] = target: T5, GST-Dm-Relish (Drosophila melanogaster, UniProt Q94527 99-473)
# T5 sequence: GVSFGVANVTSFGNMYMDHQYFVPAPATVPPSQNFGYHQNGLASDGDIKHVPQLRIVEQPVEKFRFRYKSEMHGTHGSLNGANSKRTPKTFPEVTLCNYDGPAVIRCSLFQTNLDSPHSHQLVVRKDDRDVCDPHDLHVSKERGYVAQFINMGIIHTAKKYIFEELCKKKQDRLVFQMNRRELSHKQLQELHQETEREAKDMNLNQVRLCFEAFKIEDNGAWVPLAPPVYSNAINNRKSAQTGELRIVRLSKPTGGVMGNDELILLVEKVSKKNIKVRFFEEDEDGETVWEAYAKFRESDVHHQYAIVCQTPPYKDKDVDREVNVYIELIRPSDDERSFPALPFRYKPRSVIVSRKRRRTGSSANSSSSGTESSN
# [6] = target: T6, GST-Aq-NF-kB (Amphimedon queenslandica, UniProt A9Y5G7 2-389)
# T6 sequence: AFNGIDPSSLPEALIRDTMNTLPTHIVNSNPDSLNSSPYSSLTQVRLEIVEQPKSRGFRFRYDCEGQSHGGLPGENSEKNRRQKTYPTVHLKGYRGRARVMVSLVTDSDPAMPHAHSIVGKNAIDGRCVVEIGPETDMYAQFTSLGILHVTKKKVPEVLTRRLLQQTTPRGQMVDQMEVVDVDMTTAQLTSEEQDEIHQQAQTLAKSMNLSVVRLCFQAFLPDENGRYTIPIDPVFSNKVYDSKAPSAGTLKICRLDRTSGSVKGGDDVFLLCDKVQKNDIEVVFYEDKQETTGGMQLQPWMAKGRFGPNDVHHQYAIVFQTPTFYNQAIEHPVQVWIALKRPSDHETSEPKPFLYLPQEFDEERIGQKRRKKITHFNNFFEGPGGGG
# [7] = target: GST-Hu-p50 (Homo sapiens, UniProt P19838 7-356)
# Sequence of GST-Hu-p50 (P19838 7-356): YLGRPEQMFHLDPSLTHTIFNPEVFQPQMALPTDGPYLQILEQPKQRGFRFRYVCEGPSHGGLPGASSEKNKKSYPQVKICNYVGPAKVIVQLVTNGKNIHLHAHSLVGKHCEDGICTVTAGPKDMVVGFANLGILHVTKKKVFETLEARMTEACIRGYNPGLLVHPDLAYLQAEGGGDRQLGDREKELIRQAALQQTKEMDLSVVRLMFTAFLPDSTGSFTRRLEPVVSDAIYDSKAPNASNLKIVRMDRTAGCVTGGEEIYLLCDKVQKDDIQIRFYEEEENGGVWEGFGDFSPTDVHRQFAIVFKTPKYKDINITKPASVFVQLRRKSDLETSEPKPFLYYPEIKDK
Sequence,binding signal [1] [z-score],binding signal [2] [z-score],binding signal [3] [z-score],binding signal [4] [z-score],binding signal [5] [z-score],binding signal [6] [z-score],binding signal [7] [z-score]
CCGATTAACATCAGGGGAAAAGATGATGTTAATCGGGTCTTGATTCGCTTGACGCTGCTG,5.46,6.76,9.01,7.74,1.82,4.78,5.18
CCGATTAACATCAGGGGATTTTATGATGTTAATCGGGTCTTGATTCGCTTGACGCTGCTG,10.4,11.7,12.7,4.81,9.55,8.66,8.09
CCGATTAACATCAGATTTCCCCCTGATGTTAATCGGGTCTTGATTCGCTTGACGCTGCTG,8.72,8.96,10.8,11,6.42,7.34,7.39
CCGATTAACATCAGGGAATTTCATGATGTTAATCGGGTCTTGATTCGCTTGACGCTGCTG,5,7.17,7.08,3.61,4.49,5.84,5.25
CCGATTAACATCAAAATCCCCCTTGATGTTAATCGGGTCTTGATTCGCTTGACGCTGCTG,10.1,10.7,12.1,6.3,10.2,8.68,8.9
CCGATTAACATCAAGGAATCCCCTGATGTTAATCGGGTCTTGATTCGCTTGACGCTGCTG,9.79,9.72,10.4,3.63,10.1,7.6,7.1
CCGATTAACATCAGGGTATTTAATGATGTTAATCGGGTCTTGATTCGCTTGACGCTGCTG,2.74,4.26,4.73,1.37,3.25,4.14,4.41
CCGATTAACATCATTCCCGGGAATGATGTTAATCGGGTCTTGATTCGCTTGACGCTGCTG,2.49,4.09,3.45,5.77,1.81,3.95,2.31
CCGATTAACATCAGGGAATCCCATGATGTTAATCGGGTCTTGATTCGCTTGACGCTGCTG,5.36,4.92,4.14,2.97,10.4,6.45,4.13
CCGATTAACATCAAATATTCCCTTGATGTTAATCGGGTCTTGATTCGCTTGACGCTGCTG,5.14,6.37,6.41,3.47,3.18,5.56,4.16
CCGATTAACATCAAAAGTACCCCTGATGTTAATCGGGTCTTGATTCGCTTGACGCTGCTG,4.78,4.21,6.09,5.19,7.17,4.81,4.42
CCGATTAACATCAAGGATCCCCCTGATGTTAATCGGGTCTTGATTCGCTTGACGCTGCTG,8.01,6.51,6.9,5.03,8.82,6.4,6.43
CCGATTAACATCAAATCTTCCCCTGATGTTAATCGGGTCTTGATTCGCTTGACGCTGCTG,6.29,8.14,10.4,9.84,4.74,6.11,6.14
CCGATTAACATCAGGGGAAGCTATGATGTTAATCGGGTCTTGATTCGCTTGACGCTGCTG,4.87,5.26,6.8,6.23,3.04,3.92,4.77
CCGATTAACATCAGGGGAATACCTGATGTTAATCGGGTCTTGATTCGCTTGACGCTGCTG,9.84,11.8,10.1,5.97,9.67,10.5,6.93
CCGATTAACATCAAACATTCCCATGATGTTAATCGGGTCTTGATTCGCTTGACGCTGCTG,1.96,3.21,2.5,2.38,1.59,3.52,2.11
CCGATTAACATCAGAAAAGTCCCTGATGTTAATCGGGTCTTGATTCGCTTGACGCTGCTG,7.92,10.1,9.94,1.28,8.36,8.15,6.91
CCGATTAACATCAGGGGAAATGATGATGTTAATCGGGTCTTGATTCGCTTGACGCTGCTG,5.75,6.87,9.61,7.35,2.27,4.43,5.37
CCGATTAACATCAGGGACTGCCCTGATGTTAATCGGGTCTTGATTCGCTTGACGCTGCTG,4.31,4.95,3.06,1.04,4.22,7.19,4.14
CCGATTAACATCAACAATCCCCCTGATGTTAATCGGGTCTTGATTCGCTTGACGCTGCTG,7.89,7.16,7.92,5.22,5.46,5.71,6.6
CCGATTAACATCAGCACTCCCCCTGATGTTAATCGGGTCTTGATTCGCTTGACGCTGCTG,5.42,4.35,4.91,3.89,2.23,3.99,5.21
CCGATTAACATCAGAAACACCCCTGATGTTAATCGGGTCTTGATTCGCTTGACGCTGCTG,3.57,2.68,2.16,3.34,3.56,3.93,3.61
CCGATTAACATCAAGGGGACTTCTGATGTTAATCGGGTCTTGATTCGCTTGACGCTGCTG,7.92,7.59,7.54,2.41,7.45,6.14,6.74
